Shown are actives, neighbours in structure and some others; about 2.3% of the full set was active somewhere.
ROS inducer: cancer cell ROS induction. 46,000 tested, 2% active. ROS induction (% of piperlongumine), % at 10 µM. AID 624156. U2OS ROS induction, H2DCF-DA fluorescence; in the data active means ROS induction above about 79%, passing the limit was not always enough; inconclusive means no clear call, values can overlap the other calls
YB-1 expression: YB-1 expression inhibition; U2OS, qRT-PCR YB-1 vs CDIP delta delta Cp, 16 h; stronger effect = higher value; zero = DMSO, each unit about twofold; delta delta Cp (YB-1 minus CDIP) (test concentration not listed); 30,000 tested, 0.37% active; AID 434959;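 active means delta delta Cp rounded down to an integer at or above 3, about 3 SD of DMSO wells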;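 further: higher means less YB-1 transcript or more CDIP transcript relative to DMSO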
PD-1 reverse act: activators reversing PD-1 mediated T-cell inhibition. primary human CD4 T cells, PD-L1 beads, CellTiter-Glo 96 h. activation, % (concentration not given with the values). 29,000 tested, under 10 active. AID 2316; call rule not given here
Large screens that a line does not name were inactive.

CC(=O)N1Cc2ccccc2C[C@@]2(N=C(c3ccc(OCCCO)cc3)O[C@H]2c2ccccc2)C1=O	ROS inducer 79 (no result: PD-1 reverse act)
O=C(CN1C(=O)C2C3CC(c4ccccc4)C(C3)C2C1=O)Nc1cccc([N+](=O)[O-])c1 (stereo not given)	none (no result: YB-1 expression)
CCC(C)C(=O)Nc1ccc(Cl)cc1 (stereo not given)	none (no result: YB-1 expression, PD-1 reverse act)
Cc1cc(C(=O)Nc2cccc3c2O[C@H](CN(C)Cc2ccc(C(=O)Nc4ccccc4N)cc2)[C@@H](C)CN([C@H](C)CO)C3=O)n(C)n1	ROS inducer 130
CCOc1cccc2cc(C(=O)Nc3nccs3)c(=Nc3cccc(C(F)(F)F)c3)oc12	none (no result: YB-1 expression, PD-1 reverse act)
c1ccc(-c2nnc(N3CCc4ccccc43)nc2-c2ccccc2)cc1	ROS inducer 103
COCCOC(=O)N1C(=O)[C@@]2(c3cc(C#CCCO)ccc31)[C@H](c1ccccc1OCCO)N1[C@H](c3ccccc3)[C@H](c3ccccc3)OC(=O)[C@H]1[C@@H]2C(=O)N1CCc2cc(OC)c(OC)cc2C1	ROS inducer 94.7 (no result: PD-1 reverse act)
C[C@@H]1CN([C@H](C)CO)C(=O)CCCn2nncc2CO[C@@H]1CN(C)C(=O)c1ccc2ccn(C)c2c1	none (no result: PD-1 reverse act)
N#CC(C(N)=S)=C1CCCC1	none (no result: YB-1 expression, PD-1 reverse act)
O=C(NCC(O)CO)[C@]1(CCS(=O)(=O)c2ccccc2)N=C(c2ccc(OCCCO)cc2)O[C@@H]1c1ccccc1 (stereo not given in full)	none (no result: PD-1 reverse act)
Cc1ccc(S(=O)(=O)/C=C/C#N)cc1	ROS inducer 143
C[C@H](CO)N1C[C@H](C)[C@@H](CN(C)Cc2ccc(Oc3ccccc3)cc2)Oc2c(NC(=O)Nc3ccccc3)cccc2C1=O	ROS inducer 101
Cc1ccc(NC(=O)CSc2nnc(-c3ccco3)n2C)c(Br)c1	none (no result: YB-1 expression)
O=C(O)CCCCCCC(=O)NN=C1CCCCCCC1	none (no result: PD-1 reverse act)
O=C(CSc1nnc(-c2ccccc2Cl)n1-c1ccccc1)Nc1ccccc1Cl	none (no result: YB-1 expression)
O=S(=O)(CCSc1ccccc1)c1ccccc1	none
C[C@@H]1CN([C@H](C)CO)C(=O)Cc2cc(NS(=O)(=O)c3ccc(F)cc3)ccc2O[C@H]1CN(C)Cc1ccc(-c2ccccc2)cc1	none
COCCOC(=O)N1C(=O)[C@@]2(c3cc(C#CCC(C(=O)OC)C(=O)OC)ccc31)[C@H](C(N)=O)[C@H]1C(=O)O[C@H](c3ccccc3)[C@H](c3ccccc3)N1[C@@H]2c1ccccc1OCCO	ROS inducer 162 (no result: PD-1 reverse act)
O=S(=O)(c1ccc(Cl)cc1)N1CCc2ccccc21	ROS inducer 87
C[C@H]1CN([C@@H](C)CO)C(=O)c2cccc(NC(=O)Nc3ccc4c(c3)OCO4)c2O[C@@H]1CN(C)Cc1ccc(-c2ccccc2)cc1	none
O=C(NO)c1cccc(C(=O)N/N=C/c2ccc[nH]2)c1	none (no result: PD-1 reverse act)
Cc1ccc(OCCCSc2nc(C)cc(=O)[nH]2)c(I)c1	none (no result: YB-1 expression)
O=C(NC1CCCC1)c1ccc(COc2cc(Cl)ccc2Cl)o1	none (no result: YB-1 expression, PD-1 reverse act)
O=C1CC(c2ccccc2Cl)Cc2c1cnn2-c1nc2ccccc2s1 (stereo not given)	none (no result: YB-1 expression, PD-1 reverse act)
O=C(C(Cc1ccccc1Cl)C(=O)N1CCc2ccccc21)N1CCc2ccccc21	ROS inducer 141
COC(=O)C(CC#Cc1ccc2c(c1)[C@]1(C(=O)N2)[C@H](C(N)=O)[C@H]2C(=O)O[C@H](c3ccccc3)[C@H](c3ccccc3)N2[C@@H]1c1ccc(OCCO)cc1)C(=O)OC	none (no result: PD-1 reverse act)
COc1cc(Br)cc2cc(C(=O)NCCCN3CCOCC3)c(=O)oc12	none (no result: YB-1 expression)
COc1cccc(-c2ncc(-c3ccccc3)o2)c1	ROS inducer 85
